Results reported in PubChem BioAssay AID1822 (The Scripps Research Institute Molecular Screening Center, 2009).
About 3,500 (1.2%) of roughly 290,000 compounds were called active.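 How the source made its calls: active means inhibition above the campaign mean inhibition over all tested compounds plus 3 SD (cut at about 28% in these data); inactive means the rest.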 Many of the other results were omitted from the sample, so actives are more common in it than they were.

tested on: M18 aspartyl aminopeptidase (Plasmodium falciparum 3D7); experiment: PfM18AAP inhibitors, malaria aminopeptidase, primary screen, biochemical, QFRET, recombinant enzyme (AID 1822); details: H-Glu-NHMec fluorogenic cleavage, at 7.35 µM, stronger effect = higher value;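 further: 0% = plate median of test compound wells and 100% = 2 mM ZnCl2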

Structure (SMILES) | inhibition
O=C(Cc1ccccc1)NC(=S)Nc1ccc(N2CCCCC2)cc1 | -3.44% (inactive)
CCCc1nc2ccccc2c(=O)n1NC(=O)c1c(O)c2ccccc2[nH]c1=O | -1.38% (inactive)
C=CCSc1nc2c(c(=O)[nH]c(=O)n2C)n1Cc1ccccc1 | -7.79% (inactive)
COc1ccc(CNC(=O)c2c[nH]c3c(OC)cc(OC)cc3c2=O)cc1 | 2.86% (inactive)
COCCCNC(=O)C1CC(=O)N(CCc2ccc(F)cc2)C1 (centres undefined) | 2.65% (inactive)
COc1ccccc1-c1nnc(SCC(=O)Nc2cc(C)on2)o1 | 39.2% (active)
COc1ccc(OC)c(C(O)c2nc3ccccc3n2C)c1 (centres undefined) | 2.35% (inactive)
CC(=O)N1c2ccc(S(=O)(=O)NCCC(=O)N(C)C3CCCCC3)cc2CC1C (centres undefined) | 0.68% (inactive)
CCn1ccnc1CNC(=O)CC1C(=O)NCCN1CCCc1ccccc1 (centres undefined) | 7.75% (inactive)
Cc1ccc(C)c(N2CCN(C(=O)CCCCCn3c(=S)[nH]c4ccc(N5CCOCC5)cc4c3=O)CC2)c1 | 5.1% (inactive)
Cc1ccnc(-n2sc3ccccc3c2=O)n1 | 42% (active)
CCOC(=O)CSc1nc2sc3c(c2c(=O)[nH]1)CC(C)(C)OC3 | 10.6% (inactive)
COc1ccc(C2/C(=C(/O)c3ccc4c(c3)CC(C)O4)C(=O)C(=O)N2Cc2ccncc2)cc1 (centres undefined) | 16.6% (inactive)
COc1ccc(-c2csc(NC3OC(=O)c4ccccc43)n2)cc1 (centres undefined) | 3.33% (inactive)
O=C1c2ccccc2C(=O)N1CCOc1ccc(F)cc1 | -6.45% (inactive)
CC(C)c1ccc(S(=O)(=O)NC2CCCC2)cc1 | -8.03% (inactive)
Cc1ccc(C)c(NC(=O)NNC(=O)c2ccc3ccccc3c2O)c1 | 41% (active)
CCn1c(CNS(=O)(=O)c2ccc(Cl)cc2)n[nH]c1=S | 31.8% (active)
NC(=O)c1c(NC(=O)CSc2nc(N)cc(=O)[nH]2)sc2c1CCCC2 | 8.38% (inactive)
COc1ccc(OCc2nnc3n2N=C(c2ccccc2)C(CC(=O)O)S3)cc1 (centres undefined) | 33.1% (active)
COc1ccc(Br)cc1/C=N/n1c(C)nnc1C | 0.59% (inactive)
CSCCC(NS(=O)(=O)c1ccc(C)cc1)C(=O)N1CCCC1 (centres undefined) | -2.59% (inactive)
CC(C)(C)c1ccc(C(CC(=O)O)NS(=O)(=O)Cc2ccccc2)cc1 (centres undefined) | -3.96% (inactive)
COc1ccccc1C(=O)Nn1cnnc1 | 18.1% (inactive)

Structure (SMILES) | inhibition
COc1ccc(N2CCN(C(=O)CN3C(=O)COc4ccccc43)CC2)cc1 | -6.46% (inactive)
CCN(CC)S(=O)(=O)c1cc([N+](=O)[O-])ccc1NNC(=O)Nc1ccccc1 | 48.1% (active)
CC(=O)N1c2ccc(S(=O)(=O)N3CCC(C(=O)N4CCN(c5ccccc5)CC4)CC3)cc2CC1C (centres undefined) | 5.96% (inactive)
CCS(=O)(=O)c1cc([N+](=O)[O-])c(Sc2ccccc2N)s1 | 38.9% (active)
Cc1ccnc(N2CCCC(C(=O)NC3CC3)C2)n1 (centres undefined) | 0.97% (inactive)
COc1ccc(OC)c(/C(C)=N\NC(=O)c2cc3cc(Cl)ccc3n2C)c1 | 3.86% (inactive)
COCCNC(=O)C1CCN(C(=O)C2CC(=O)N(c3ccc(C)cc3)C2)CC1 (centres undefined) | -4.37% (inactive)
COc1ccc(-c2onc3ccc(C(C)=O)cc23)cc1 | 13.4% (inactive)
CC(=O)c1ccc(N2CCN(C(=O)C3CCN(S(=O)(=O)c4ccc5c(c4)CC(C)N5C(=O)C4CC4)CC3)CC2)cc1 (centres undefined) | -0.32% (inactive)
O=C(NCCS(=O)(=O)N1CCN(c2ccccc2F)CC1)c1ccc(Br)o1 | 0.95% (inactive)
O=C(CN1CCN(c2ccc(O)cc2)CC1)Nc1ccc(-c2ccccc2)cc1 | 42% (active)
Cc1ccc(C)c(NC(=O)CSc2nc3c(oc4ccccc43)c(=O)n2-c2ccccc2)c1 | 2.4% (inactive)
COC(=O)c1c(NC(=O)CCN2CCOCC2)sc2c1CCCC2 | -1.78% (inactive)
O=C(O)C1CCN(c2ccc([N+](=O)[O-])cc2[N+](=O)[O-])CC1 | -4.27% (inactive)
Cc1ccc(/C=N/NC(=O)CSc2ccccn2)o1 | 5.97% (inactive)
O=C(CNC(=O)C1COc2ccccc2O1)N/N=C/c1cc(Br)c(O)c(Br)c1 (centres undefined) | 10.4% (inactive)
Cc1nnc(N/N=C/c2cccs2)[nH]c1=O | 0.78% (inactive)
Cc1ccsc1/C=N/n1c(=S)[nH]nc(C)c1=O | 2.51% (inactive)
Cc1nnc(SCC(=O)Nn2cnnc2)s1 | 41.6% (active)
Cc1ccc2c(c1)c1ncnc(N3CCc4ccccc4C3)c1n2C | -0.51% (inactive)
CCOC(=O)N1CCN(C(=O)c2ccc3c(=O)n(CCc4ccc(OC)c(OC)c4)c(=O)[nH]c3c2)CC1 | 4.45% (inactive)
Cc1cc(C)cc(Oc2c(C(F)(F)F)oc3cc(OCC(=O)O)ccc3c2=O)c1 | 0.89% (inactive)
Cc1cc(-c2ccc(/C=N/n3cnnc3)o2)c([N+](=O)[O-])cc1C | 44.5% (active)
Cc1ccc(Sc2cc(N3CCOCC3)nc(-c3ccccc3)n2)cc1 | 28.3% (active)

Structure (SMILES) | inhibition
O=[N+]([O-])c1ccc(N2CCSCC2)cc1O | 7.26% (inactive)
CCOC(=O)c1c(C)[nH]c(C)c1S(=O)(=O)NCCCc1ccco1 | -16.1% (inactive)
CSc1ccc(S(=O)(=O)N2CCC(C(=O)NCCc3ccccc3)CC2)cc1 | 0.01% (inactive)
NC(=O)c1c(Nc2nc3c(F)cccc3s2)sc2c1CCCC2 | 49.1% (active)
CCC1(CC)Cc2ccccc2-c2nc(CCl)[nH]c(=O)c21 | 2.03% (inactive)
C=CCc1c(C)nc2cc(-c3ccccc3)[nH]n2c1=O | -0.1% (inactive)
Cc1ccc(C(=O)c2c(NC(=O)c3ccncc3)sc3c2CCCC3)cc1 | -11.4% (inactive)
CCOc1ccc(-n2c(O)c(/C=N/Nc3nc(C)cc(C)n3)c3ccccc3c2=O)cc1 | 26.7% (inactive)
O=C(Cn1nc([N+](=O)[O-])nc1Br)NC1CCCCC1 | 0.92% (inactive)
CN1/C(=C\C=C2\N=C(c3ccc(F)cc3)OC2=O)C(C)(C)c2ccccc21 | -0.7% (inactive)
CN(C)c1ccc(N/C=C/C(=O)C(F)(F)F)cc1 | 29.1% (active)
CC(=O)c1ccc(NC(=O)Nc2ccc([N+](=O)[O-])cc2C)cc1 | -10.5% (inactive)
Cc1c(C)c(C)c2[nH]c(=S)[nH]c2c1C | -2.04% (inactive)
CC(C)(C)c1ccc(C(=O)N2CCC(C(=O)N3CCCCC3)CC2)cc1 | -4.18% (inactive)
COc1ccc(CCNC(=O)CN2C(=O)COc3ccc(S(=O)(=O)N4CCCC4)cc32)cc1OC | 0.73% (inactive)
O=C(CN1C(=O)COc2ccc(Cl)cc21)Nc1ccc(N2CCOCC2)cc1 | -12.7% (inactive)
O=C(COc1ccc([N+](=O)[O-])cc1Cl)Nn1cnnc1 | 33% (active)
CC(OC(=O)c1ccc2noc(-c3ccccc3)c2c1)C(N)=O (centres undefined) | 31.9% (active)
O=C(c1ccc(Cl)c(S(=O)(=O)N2CCCCC2)c1)N1CCCCCC1 | -4.84% (inactive)
CCN(CC)c1ccc(/C=N/NC(=O)c2cnccn2)c(O)c1 | 9.64% (inactive)
Cc1c(NC(=O)Nc2ccccc2Cl)sc(=S)n1C | 4.48% (inactive)
Cc1c(CC(=O)N2CCN(C(=O)C3COc4ccccc4O3)CC2)c(=O)oc2c(O)c(O)ccc12 (centres undefined) | 56.5% (active)
O=c1c2ccccc2nc(N/N=C/c2ccccc2)n1O | 3.06% (inactive)
Cn1c(=O)[nH]c(=O)c2c1[nH]c(=S)n2Cc1ccccc1 | 51.6% (active)

Structure (SMILES) | inhibition
CC1(C)CC(=O)C/C(=N\NC(=O)c2cccs2)C1 | 38.3% (active)
Cc1ccc(CN(Cc2cccnc2)C(=S)Nc2cccc(Cl)c2C)cc1 | -8.48% (inactive)
CC(=O)N1CCN(CC(c2ccccc2)c2ccccc2)CC1 | -8.35% (inactive)
O=C(CO/N=C/c1ccccc1OC(F)F)NC1CCCC1 | 3.38% (inactive)
COc1ccc(C(=O)NC(C)Cn2nc(C)cc2C)cc1OC1CCN(C(C)=O)CC1 (centres undefined) | 2.44% (inactive)
Cc1nn(C(C)(C)C)c(OC(=O)CC(C)C)c1S(=O)(=O)c1ccccc1 | 3.62% (inactive)
CC1CCN(C(=O)c2ccc(CSc3ccc(Cl)cc3)cc2)CC1 | -3.98% (inactive)
C=CCOc1cccc(CNCc2cccnc2)c1 | -17.3% (inactive)
Cc1c(/C=N\NC(=O)c2cc3ccccc3o2)c2ccccc2n1C | 0.69% (inactive)
O=C(Nc1cccnc1Cl)c1cc(-c2cccc(Cl)c2)on1 | -1.19% (inactive)
Cc1cc(OC(=O)c2ccccc2Cl)ccc1N1C(=O)CCC1=O | 3.74% (inactive)
CCN(CC)c1ccc(NC(=O)CCc2nnc3ccc(N4CCCCC4)nn23)c(C)c1 | 34.1% (active)
Cc1ccc(NNC(=O)c2c(F)cccc2Cl)cc1Cl | 5.54% (inactive)
CSCC[C@H](NC(=O)N1CCn2c1nc1ccccc12)C(=O)NC1CCCCC1 | 2.15% (inactive)
CCSc1nc2sc3c(c2c(=O)[nH]1)CC(C)(C)OC3 | -5.01% (inactive)
C=CCn1c(Cn2nnc3ccccc32)nnc1SCC(=O)N/N=C/c1cc(Br)cc(OC)c1O | 28.3% (active)
Cc1cc(C(=O)N/N=C/c2ccc(O)c([N+](=O)[O-])c2)c(C)n1-c1ccc(F)cc1 | 1.56% (inactive)
O=C(Nc1cccc(Cl)c1)C1CCCN(c2cnccn2)C1 (centres undefined) | -0.72% (inactive)
CCOc1ccc(C(=O)Nc2ccc(S(=O)(=O)NCC3CCCO3)cc2)cc1OCC (centres undefined) | -11.8% (inactive)
COc1cccc(NC(=S)NCCCN2CCOCC2)c1 | -6.09% (inactive)
CC(=O)c1c(C)n(-c2ccc(C)cc2)c2ccc(O)cc12 | -3.09% (inactive)
Cc1onc(-c2ccccc2)c1C(=O)NNC(=S)NC(=O)c1ccc(F)cc1 | 38.2% (active)
